This is one part of the list. Values without a mark were called inactive. Activity calls are given as the source filed them. Rule as the data show it: active = inhibition mostly above about 35% (no sharp cut-off); inactive = mostly below about 32%.
These compounds were tested against Sentrin-specific protease 1 (Homo sapiens) (UniProt Q9P0U3) (assay: human SENP1 catalytic domain inhibitors, confirmation, biochemical, FRET endpoint, single concentration (AID 651678;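 also: 0% = enzyme with DMSO and 100% = no enzyme control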)). Conditions: recombinant SENP1, CyPet-SUMO1-YPet FRET cleavage; at 10 µM; active compounds read high.
Chain of Sentrin-specific protease 1 (Homo sapiens) (Q9P0U3 419-644 limits assumed): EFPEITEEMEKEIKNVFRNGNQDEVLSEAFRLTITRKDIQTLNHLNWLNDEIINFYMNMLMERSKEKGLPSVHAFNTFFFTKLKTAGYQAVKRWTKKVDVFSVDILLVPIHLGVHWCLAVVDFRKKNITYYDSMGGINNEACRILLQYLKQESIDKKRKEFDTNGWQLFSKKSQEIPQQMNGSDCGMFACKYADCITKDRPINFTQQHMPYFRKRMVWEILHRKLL
For `CCCCCn1nnnc1-c1nc2cc3ccccc3cc2[nH]c1=O`, the inhibition was 84.5% (active). `O=C(CCN1C(=O)/C(=C/c2cccs2)SC1=S)NNC(=O)c1cccc(O)c1` was tested, and the inhibition was 66.9% (active). Work on `CCOC(=O)C1CCN(c2ncnc3c2c(-c2ccccc2)cn3-c2ccc(C)cc2)CC1` yielded an inhibition of 6.42%. With `COc1ccc(OC)c(C2C3=C(N=c4s/c(=C\c5cccc(O)c5)c(=O)n42)c2ccccc2CC3)c1` (stereo unspecified) the inhibition was 35.7%. Compound `O=[N+]([O-])c1ccc(N=NNc2ccc([N+](=O)[O-])cc2)cc1` has an inhibition of 20.1%. Compound `c1coc(-c2nc3nc4ccccc4n3nc2-c2ccco2)c1` has an inhibition of 19.4%. For `Fc1cccc(Cc2c(-c3cccc(Cl)c3)nc3ccc(Br)cn23)c1`, the inhibition was 4.53%. `O=C1CC[C@@H]2CC3(C[C@@H]4CCN1[C@H]24)Nc1cc([N+](=O)[O-])ccc1NC3=NC1CCCCC1` (stereo partly specified) was tested, and the inhibition was 21.6%. With `CC(=O)c1cccc(-c2cnc3c(NC=O)cc(-c4ccc(N(C)C)cc4)cn23)c1` the inhibition was 57.9% (active). In the case of `Cc1ccc2c(c1)nnc1nnc(SCC(=O)O)n12`, the inhibition is reported as 71.8% (active). Work on `Cc1cccc(C)c1Nc1c(-c2ccccc2O)nc2ncccn12` yielded an inhibition of 16.2%. In the case of `O=C(NC(=O)c1ccccc1)Nc1ccccc1O`, the inhibition is reported as 0.15%. Compound `N/C(=N\OC(=O)N1c2ccccc2Sc2ccccc21)c1ccc(Br)cc1` has an inhibition of -2.12%. Work on `O=C1/C(=C/c2coc3ccc(O)cc3c2=O)SC(=S)N1c1ccccc1` yielded an inhibition of 3.85%. `COc1cc(/C=C2\CCCc3c2nc2ccccc2c3C(=O)O)cc(Cl)c1O` was tested, and the inhibition was 97.5% (active). In the case of `Cn1c(-c2sc3cc(C(F)(F)F)cnc3c2-c2ccccc2)n[nH]c1=S`, the inhibition is reported as -1.85%. With `CCN(CC)S(=O)(=O)c1cc([N+](=O)[O-])ccc1N=Nc1c(O)n(C)c2ccccc12` the inhibition was 10.5%. With `Cc1ccc(C(=O)N/N=C\c2cc(Br)c(Br)o2)cn1` the inhibition was 11.3%. `COc1ccc(N2C(=O)C3C(C2=O)C(C(=O)c2ccccc2)N2CCCC32)cc1` (stereo unspecified) was tested, and the inhibition was 36.9% (active). With `O=C1C=C(c2cccc(Cl)c2O)C[C@@H](c2ccc(F)cc2)C1` the inhibition was 94.1% (active). Compound `Cc1cc(C(=O)N/N=C/c2ccc(N3CCOCC3)cc2)c(C)o1` has an inhibition of 29.1%.

Source: PubChem BioAssay AID651678 (Sanford-Burnham Center for Chemical Genomics, 2012)
